The whole screen tested about 68,000 compounds, of which about 2,700 (4%) showed an effect of 50% or more. The full list was thinned out, with strong results kept by preference.

In this assay the test system is Plasmodium berghei. The assay is described as follows: Screen against P. berghei liver stage (PbLuc), transformed with Luciferase, at 2uM. Type of assay: functional, HepG2. As to conditions: tested at 2 uM.
Regarding `NC(=O)c1cn[nH]c1C1CCCN1C(=O)c1cnccn1` (stereo unspecified), the INHIBITION was 39.5%.
Next, `CCN1CCN(C2CCN(Cc3nnc(C4CC4)o3)CC2)C1=O`: -8.9%.
Next, `CN(Cc1nc(Cc2ccccc2F)no1)CC1Cc2ccccc2O1` (stereo unspecified): 60.9%.
Next, `CN1CCc2[nH]nc(C(=O)N3CCCC4(CN(C)C(=O)O4)C3)c2C1` (stereo unspecified): -15.16%.
As for `NC(=O)c1cc2c(nc1CC1CCCCO1)CCC2` (stereo unspecified), the INHIBITION is reported as 38.83%.
In the case of `COc1c(CNC2CCCc3ccccc32)c(C(C)C)nn1C` (stereo unspecified), the INHIBITION is recorded as 69.22%.
Turning to `CN(C)CCNC(=O)c1ccc(S(=O)(=O)N[C@@H]2CCNC2)cc1`, the INHIBITION was found to be 8.31%.
Next, `Cc1cc(Cc2ccccc2C)cc(C2CCCNC2)n1` (stereo unspecified): 54.02%.
On to `CC(=O)N1CCC(Cc2ccc(-c3ccnn3C)nc2)CC1`, for which the INHIBITION is on record as 35.19%.
Next, `CC(=O)N(C)CC(=O)NC1(c2ccc(Cl)c(Cl)c2)CC1`: 23.45%; `COCCN1CCCC(O)(CN2CCN(c3ncccc3C)CC2)C1=O` (stereo unspecified): 75.47%.
Next, `O=C(NCc1ccccn1)NCC(O)c1ccccc1C(F)(F)F` (stereo unspecified): -19.62%; `O=S(=O)(c1ccc(-c2nc3c([nH]2)CCNC3)cc1)N1CCCC1`: 52.3%; `CCc1nc(C)sc1CNC1CCN(Cc2ccccc2)C1` (stereo unspecified): 26.74%.
Regarding `CC(=O)N1CCC(NC(C)c2cnn(-c3ccc(F)cc3F)c2C)CC1` (stereo unspecified), the INHIBITION was determined as 79.21%.
In the case of `CC(C)(C)CC(=O)NCC(=O)NCC(O)c1ccc2ccccc2c1` (stereo unspecified), the INHIBITION is -29.53%.
Next, `Cn1cnc2c1CCN(Cc1cccc(OCC(N)=O)c1)C2`: 3.9%; `CC(NC(=O)N1CCN(c2cccs2)CC1)c1ccc(C#N)cc1` (stereo unspecified): 16.79%.
Turning to `COCCN1CCN(CCCS(=O)(=O)N(C)C)CC1C` (stereo unspecified), the INHIBITION stood at 25.35%.
Next, `O=C(Cc1ccsc1)N1CCN(CCOc2ccccc2)CC1`: 6.17%.
Next, `CO[C@@H]1CN(Cc2scnc2C)[C@@H]2CCCO[C@@H]21`: 34.23%; `CCc1n[nH]c(C2CN(C(=O)Cc3ccc(C)nc3)CCO2)n1` (stereo unspecified): 36.48%.
For `CCC(C)[C@H](N)c1nnc(SCC(=O)Nc2ccc(Br)cc2)o1` (stereo partly specified), the INHIBITION is recorded as -7.19%.
In the case of `COCc1cccc(CNC(=O)c2c(C)noc2C(C)C)c1`, the INHIBITION is on record as 49.9%.
For the molecule `Cc1cnn(C2CN(CC(=O)N(C)Cc3ccc(C)o3)C2)c1`, the INHIBITION worked out at 62.51%.
Next, `Cn1cc(C(=O)CC2CCCN2C(=O)c2ccncc2F)cn1` (stereo unspecified): -5.09%.
For `COc1cccc(N2CCN(CC[C@H](O)c3ccccc3)CC2=O)c1`, the INHIBITION is 61.75%.
Turning to `CCc1cc(=O)[nH]c(SCc2ccccn2)n1`, the INHIBITION was determined as 8.41%.
As for `CN(C)C(=O)C1OC2(CCN(C(=O)c3ccoc3)CC2)c2ccccc21` (stereo unspecified), the INHIBITION is on record as 25.43%.
As for `Cc1cn2c(n1)CCC(NC(=O)c1cc(Br)cn1C)C2` (stereo unspecified), the INHIBITION turned out to be -2.1%.
Next, `CC(C)N1CCOC[C@H]1c1nc(-c2ccncc2)c[nH]1`: 54.56%.
With `CC(C)C(=O)N1CCN(Cc2cnn(C)c2)CC2(CC(=O)N(C)C2)C1` (stereo unspecified), the INHIBITION worked out at -2.69%.
`CN(C)CC(=O)N1Cc2ncn(C)c2C(COCC2CCOCC2)C1` (stereo unspecified): the INHIBITION is given as 6.8%.
For `COc1ccc(-c2cc(CN)nc3ccnn23)cc1`, the INHIBITION was -11.81%.
With `CN1CCN(CC(NCc2ccc(F)c(F)c2)c2ccccc2)CC1` (stereo unspecified), the INHIBITION was found to be 12.57%.
Next, `Cc1nccn1-c1nccnc1C1CCN(Cc2ccc(F)cc2)CC1`: -42.32%.
For the molecule `Cc1nc([C@H]2C[C@@H]3CCN(Cc4cnn(C)c4)C[C@H]3O2)sc1C`, the INHIBITION is on record as -19.14%.
On to `Cc1ccc(N2CCC(c3cc(Cc4ccccc4)n[nH]3)CC2)nn1`, for which the INHIBITION stood at -45.89%.
Next, `CC(CCNC(=O)NCCc1ccc(S(N)(=O)=O)cc1)c1ccccc1` (stereo unspecified): 23.76%; `CCOc1ccc(S(=O)(=O)NCCc2ccc(N(C)C)cc2)cc1F`: 21%.
With `O=C1CN(c2ccc(CNC(=O)Nc3nccs3)cc2)CCN1`, the INHIBITION is given as 29.4%.
Next, `Cc1n[nH]c(C)c1C1CCCN1C(=O)c1coc(Br)c1` (stereo unspecified): 28.43%; `COCCNc1nc(C)nc2c1CCN(CC1CCC(N)CC1)CC2` (stereo unspecified): 57.67%.
Next, `CCc1cn[nH]c1C1CCCN(C(=O)c2cc(C(C)C)on2)C1` (stereo unspecified): 22.34%; `CNC(=O)C1(c2cnccn2)CCCN1C(=O)c1ccccn1` (stereo unspecified): -3.55%; `Cc1nc(CN2CCC(c3nc4cc(Cl)ccc4o3)CC2)oc1C`: 29.16%.
For `O=c1c(=CS(=O)(=O)Nc2ccc(Cl)cc2)[nH]c(=O)n2cccc12`, the INHIBITION was 50.52%.
`CC(=O)N(Cc1ncc(C)o1)C1CCN(CCc2ccncc2)C1` (stereo unspecified): the INHIBITION is -23.45%.
With `CN(C)C1CCN(C(=O)NCc2ccccc2Cn2cncn2)CC1`, the INHIBITION was found to be 9.05%.
Next, `CCC(NC(=O)c1ccc2[nH]ccc2c1)C(=O)N1CCOCC1` (stereo unspecified): 5.98%; `OCCc1ccccc1-n1ccnc1-c1cn(C2CCNCC2)nn1`: 5.78%.
Next, `CCSCC(C)NCc1nncn1C1CCCCC1` (stereo unspecified): 37.3%; `CC(=O)N1CC2(CCN(C(=O)c3ccc4c(c3)OCCO4)CC2)C1`: 65.54%.
Regarding `CC(C)Oc1ncc(C(=O)N2CCc3ccc(O)cc3C2)cc1Cl`, the INHIBITION came out at 11.33%.
Next, `CC(C)c1noc(C(C)S(=O)(=O)Cc2nc(C3CC3)no2)n1` (stereo unspecified): -17.22%; `COc1ccccc1OC1(C(=O)O)CCN(c2ncnc(C)c2C)CC1`: 60.13%; `NCc1cnc(Nc2ccccc2)nc1`: 16.87%.
With `CC(=O)N1CCN(CC(C)(O)c2cccc(C(F)(F)F)c2)CC1` (stereo unspecified), the INHIBITION is 1.63%.
Next, `CCn1ccc2ccnc(CC3CN(C(=O)Cn4ccnc4C)C3)c21`: 2.78%; `CC(C)CN1CCN(C(=O)c2ccn(C)c(=O)c2)CC1`: 1.36%; `O=C(CC1CCc2ccccc21)NC1(C(=O)O)CCCC1` (stereo unspecified): 16.93%.
Next, `Cc1cc(N2CCCC2c2nnc3n2CCCCC3)nc(N)n1` (stereo unspecified): 38.89%.
Consider `Cc1nnc(NC(=O)NCc2ccnc(N(C)C)c2)s1`, for which the INHIBITION is listed as 29.71%.
Consider `Cc1nn(C)c(N(C)C)c1CNCc1cccc(CN(C)C(C)C)c1`, for which the INHIBITION is given as 44.39%.
Next, `CCc1c(C)nc2ccccc2c1N1CCC(C(=O)NC)CC1`: 5.28%; `CCNC(=O)c1cnc(Cc2ccc(F)cc2)s1`: 6.55%.
Next, `COCCC1(CNC(=O)NCC2CCCN(C)C2)CCCC1` (stereo unspecified): -24.61%; `Cn1cc(N2C[C@@H]3CN(S(=O)(=O)C4CC4)C[C@@H]3C2=O)cn1`: 63.23%; `O=S(=O)(NCCCn1cccn1)c1ccc2c(c1)CCC2`: 42.26%.
As to `Cc1nnc(SC2CCN(c3sccc3C#N)C2=O)s1` (stereo unspecified), the INHIBITION amounted to 57.91%.
Next, `CS(=O)(=O)N1CCC2(CC1)COC(COc1ccccn1)C2` (stereo unspecified): 46.32%.
Next, `CN1CCN(Cc2cn3c(n2)CNCC3)CC1`: 33.11%; `CC(NC(N)=O)C(=O)N1CCCN(Cc2nccn2C(C)C)CC1` (stereo unspecified): -7.5%.
Next, `Cc1nc(CN)cc(N2CCC(O)(c3ccc(Cl)cc3)CC2)n1`: 59.94%; `CC(C)C(=O)NC1COC2(CCN(C(=O)c3ccc[nH]3)CC2)C1` (stereo unspecified): 25.46%.
As for `CCN(Cc1ccccc1)C(=O)CN1CCCC(Cn2cncn2)C1` (stereo unspecified), the INHIBITION is 33.16%.
Next, `Cc1nc(CNC(=O)NC2CCN(c3ncccn3)CC2)cs1`: 56.78%; `CN(Cc1ccccc1)C1(C(=O)NCC(N)=O)Cc2ccccc2C1`: 6.39%.
Turning to `O=C(COc1coc(CN2CCCCC2)cc1=O)Nc1cccc(Cl)c1`, the INHIBITION was -13.13%.
As for `COc1cc(C(=O)N(Cc2cnn(C)c2)C(C)C)ccc1C`, the INHIBITION stood at 53.98%.
As to `Cc1cccc(CN2CCc3onc(CO)c3C2)n1`, the INHIBITION is recorded as 52.12%.
Regarding `OC1CN(Cc2ccccc2)CCN(c2ccncc2)C1` (stereo unspecified), the INHIBITION is on record as 1.42%.
Next, `CC(C)(C)c1nc(CN2CCOC(Cn3cncn3)C2)cs1` (stereo unspecified): -5.09%.
With `CC(C)Nc1nc2c(c(NC3CC3)n1)CCN(Cc1nccn1C)CC2`, the INHIBITION worked out at 34.71%.
Next, `CC(C)CNC(=O)C1=NOC2(CCN(Cc3ccc(C(C)C)cc3)C2)C1` (stereo unspecified): 32.09%; `CCc1cc(C(=O)N[C@@H]2CC[C@@H](N3CCOCC3)[C@@H]2O)no1`: -49.75%.
Next, `Cc1cc(OCC(=O)N2CCCC(c3noc(C)n3)C2)no1` (stereo unspecified): 6.3%; `CC(C)NC(=O)CC(C)NCc1cc(Cl)ccc1F` (stereo unspecified): 52.51%.
`Fc1ccc(CN2CCC3(CCCN(c4nncs4)C3)C2)cc1` (stereo unspecified): the INHIBITION turned out to be 3%.
`C[S+]([O-])c1nncn1CC(=O)c1ccc2c(c1)CCC2` (stereo unspecified): the INHIBITION came to 61.82%.
Next, `c1cncc(C2CC3(CCN(c4cnccn4)CC3)c3ccccc32)c1` (stereo unspecified): -8.91%; `O=C(COc1ccc(Cl)cc1)N1CCOCC1c1ncon1` (stereo unspecified): -29.5%.
Next, `CN(Cc1cc(C(C)(C)C)n[nH]1)Cc1c[nH]nc1-c1ccc(F)cc1`: 50.31%; `Cc1c(F)cccc1S(=O)(=O)NCCN`: 39.23%; `CCN(Cc1ccncc1)CC1(O)CCN(C(=O)c2ccccc2C)C1` (stereo unspecified): 44.07%.
Next, `CC(=O)N1CCN(c2cc(CCNC(=O)C(C)C)nc(C3CC3)n2)CC1`: 27.39%; `CC(C)Oc1ccccc1CNC(=O)N(C)C(C)CS(C)(=O)=O` (stereo unspecified): -25.21%; `CC(C)c1cc(NC(CO)CO)n2nccc2n1`: 20.14%.
Regarding `COC(=O)C(c1cc(F)ccc1F)N(C)C(=O)c1cnccn1` (stereo unspecified), the INHIBITION is listed as -27.5%.
Regarding `COc1ccccc1C(NCc1ccc(SC)cc1)c1nccn1C` (stereo unspecified), the INHIBITION is recorded as 16.26%.
Next, `CC(C)CC(NC(=O)CSc1ccc(F)c(Cl)c1)C(=O)O` (stereo unspecified): 14.54%.
Next, `CN(CC(=O)NC(Cc1ccsc1)c1cccnc1)Cc1cccnc1` (stereo unspecified): -37.25%; `CCc1n[nH]c(C2CN(CCCS(C)(=O)=O)CCO2)n1` (stereo unspecified): 24.65%; `CC(C)c1ccc(OCCC(=O)N2CCC(CC(N)=O)CC2)cc1`: 31.19%.
Take `Cc1cc(C(=O)N2CCN(C(=O)CC(C)C)[C@@H]3CS(=O)(=O)C[C@@H]32)no1`: the INHIBITION was -57.02%.
Next, `CC(C)c1ccc(C(N)c2cccs2)cc1` (stereo unspecified): -61.99%.

Values taken from ChEMBL document CHEMBL4513216, “Probing the Open Global Health Chemical Diversity Library for Multistage-Active Starting Points for Next-Generation Antimalarials” (ACS Infect Dis, 2020).
